Bioassay records (PubChem BioAssay)
Most compounds without a hit are left out; they make up all but 9.4% or so of the library.
ELG1 genotoxic = inducers of genotoxicity in HEK293T ELG1-luciferase cells; HEK293T ELG1-luciferase reporter, luminescence, 16 h; Potency, µM (series often up to 46 µM), hits mostly activators; 330,000 tested, 1.3% active; AID 504466; further: nearly all actives have a fitted effect of over 60% in size
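Luminescence read-out: rising ELG1-luciferase signal, reflecting elevated ELG1 protein under genetic stress, flags genotoxic compounds. Cells were treated for 16 hr at 37 °C before ONE-Glo detection.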
ELG1 repair inh = ELG1-dependent DNA repair inhibition; HEK293T ELG1-luciferase reporter, luminescence, 16 h; DNA damage induced by 5-fluorouridine; Potency, µM (titrated, usually from 46.1 µM), actives largely listed as inhibitors; 330,000 tested, 2.3% active; AID 504467; further: nearly all actives have a fitted effect of over 55% in size
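Cells (2,000 per well) received 5-fluorouridine plus test compound or DMSO and were incubated 16 hr at 37 °C, 5% CO2. Luciferase activity was read by luminescence 30 min after ONE-Glo addition; signal suppression marked inhibition of damage-induced ELG1 function.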
NPC1 prom act = NPC1 promoter activation; Potency, µM (highest dose often 9.22 µM), actives largely listed as activators; 320,000 tested, 2.4% active; Huh7 NPC1 promoter luciferase reporter, 24 h; further: nearly all actives have a fitted effect of over 60% in size
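Huh7 reporter cells (NPC1 promoter driving luciferase) are dosed with compound for 24 h at 37 °C, 5% CO2; luciferase detection reagent is then added and luminescence measured after 10 min at ambient temperature.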
SMN2 splice up = enhancers of SMN2 splice variant expression; HEK293 SMN2-luciferase splicing reporter, luminescence, 30-36 h; Potency, µM (highest dose often 46.1 µM), usual class: activators; 210,000 tested, 2.8% active; further: nearly all actives have a fitted effect of over 55% in size
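qHTS luciferase splicing reporter: luminescence rises when SMN2 exon 7 is included in transfected HEK293 cells. Compound exposure lasted 30-36 h at 37C, with 4.5 mM final sodium butyrate as control, followed by a ONE-Glo read.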
FLuc counter = firefly luciferase modulation, counter-screen for miR-21 project; Potency, µM (titrated, usually from 57.5 µM), actives largely listed as inhibitors; purified FLuc, Km substrates, luminescence inhibition; 360,000 tested, 6.9% active; further: nearly all actives have a fitted effect of over 55% in size
Target sequence (P08659 whole entry, looked up): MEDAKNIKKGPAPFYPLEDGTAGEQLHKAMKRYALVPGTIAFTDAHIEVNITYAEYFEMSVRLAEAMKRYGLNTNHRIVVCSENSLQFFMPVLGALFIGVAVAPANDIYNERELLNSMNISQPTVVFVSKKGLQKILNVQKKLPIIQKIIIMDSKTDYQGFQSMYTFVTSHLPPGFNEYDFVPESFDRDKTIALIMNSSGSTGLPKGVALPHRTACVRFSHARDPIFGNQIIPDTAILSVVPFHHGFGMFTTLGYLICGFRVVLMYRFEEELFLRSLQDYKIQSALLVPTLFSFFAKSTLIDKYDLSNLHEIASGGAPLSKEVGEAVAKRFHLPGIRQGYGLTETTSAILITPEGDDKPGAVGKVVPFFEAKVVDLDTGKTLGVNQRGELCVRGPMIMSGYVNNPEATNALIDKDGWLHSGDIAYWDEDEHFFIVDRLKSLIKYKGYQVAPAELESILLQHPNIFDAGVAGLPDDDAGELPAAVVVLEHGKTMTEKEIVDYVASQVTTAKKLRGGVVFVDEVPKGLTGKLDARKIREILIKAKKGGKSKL
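Purified P. pyralis luciferase (10nM final) with 10uM D-luciferin and 10uM ATP (Km levels) in 50mM Tris acetate pH 7.5, 10mM Mg acetate, 0.01% Tween-20, 0.05% BSA; qHTS 6-point titration, ~60 µM downward; luminescence read.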
Rab9 promoter act = Rab9 promoter activation; Potency, µM (titrated, usually from 9.22 µM), usual class: activators; Huh7 Rab9 promoter-luciferase reporter, luminescence, 24 h; 320,000 tested, 2.8% active; further: nearly all actives have a fitted effect of over 60% in size
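Cell-based reporter: Huh7 stable for Rab9 promoter-driven luciferase, plated in reduced-serum medium with 10% FBS at 1500 cells/well, compound-treated 24 h at 37 °C, luminescence read after 10 min reagent.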
Numbers stand for hits; [ ] = remark or other dose. The call rests on the fitted dose curve; in most records, active means well fitted curve in the direction sought with a large enough effect; inconclusive means small, poorly fitted or top-dose-only effect, or another doubt; inactive means no such curve, though single readings can be large; an effect the other way counts as inactive or inconclusive.

For Clc1ccc2nc(-c3ccc(N4CCOCC4)cc3)c(Nc3ccccc3)n2c1 the results were SMN2 splice up inactive and FLuc counter inconclusive.
For COCCNc1ncnc2c1cnn2-c1ccc(Cl)cc1 the results were NPC1 prom act 1.78µM, FLuc counter 7.57µM and Rab9 promoter act 1.78µM.
For O=C(N/N=C/c1ccc([N+](=O)[O-])cc1)c1cc(C2CC2)[nH]n1 the results were ELG1 genotoxic inactive, ELG1 repair inh inactive, NPC1 prom act inactive, FLuc counter inactive and Rab9 promoter act inactive.
`O=C(Nc1ccc2c(c1)C(=O)NC2=O)c1ccc(Cl)s1` gave ELG1 genotoxic inactive, ELG1 repair inh inactive, NPC1 prom act inactive, FLuc counter inactive and Rab9 promoter act inactive.
CCOC(=O)C1CCN(C(=O)c2cc3cc4ccc(C)cc4nc3o2)CC1 was read as ELG1 genotoxic inconclusive, ELG1 repair inh inconclusive, NPC1 prom act 0.891µM, FLuc counter inconclusive and Rab9 promoter act 0.447µM.
For CC1CCC(NC(=O)c2cc(S(=O)(=O)N3CCCCC3)ccc2N2CCOCC2)CC1 (configuration not stated) the results were ELG1 genotoxic inactive, ELG1 repair inh inactive, NPC1 prom act inactive, FLuc counter inactive and Rab9 promoter act inactive.
Screening O=C(N/N=C/C(Cl)=C\c1ccccc1)c1cnccn1 returned ELG1 genotoxic inconclusive, ELG1 repair inh inconclusive, NPC1 prom act inactive, SMN2 splice up inactive, FLuc counter 10.7µM and Rab9 promoter act inactive.
Screening COc1ccc(NC2=C(C)C(=O)CC2)cc1 returned ELG1 genotoxic 18.4µM, ELG1 repair inh inconclusive, NPC1 prom act inactive, SMN2 splice up inconclusive, FLuc counter inactive and Rab9 promoter act inactive.
For O=[N+]([O-])c1ccc(-c2nc3ccc([N+](=O)[O-])cc3[nH]2)cc1 the results were ELG1 genotoxic inactive, ELG1 repair inh inconclusive, NPC1 prom act 1.58µM, FLuc counter 2.69µM and Rab9 promoter act inconclusive.
CCCC(=O)N1CCN(c2ccc(NC(=O)c3ccc(Br)o3)cc2)CC1 was read as ELG1 genotoxic inactive, ELG1 repair inh inactive, NPC1 prom act inactive, SMN2 splice up inactive, FLuc counter inactive and Rab9 promoter act inactive.
`CCOC(=O)c1c(C)[nH]c(C)c1S(=O)(=O)N(C)CC(=O)N1CCN(c2cccc(Cl)c2)CC1` gave FLuc counter inactive.
Cc1cc(-c2ccccc2)n2nc(-c3cccc(Br)c3)cc2n1 was read as SMN2 splice up inactive and FLuc counter inactive.
`CCCOC(=O)c1ccc(NC(=O)c2ccc(Br)o2)cc1` gave ELG1 genotoxic inconclusive, ELG1 repair inh inconclusive, NPC1 prom act inactive, SMN2 splice up inactive, FLuc counter 17µM and Rab9 promoter act inactive.
For COc1ccccc1CN(C)C(=O)c1ccc(S(=O)(=O)Nc2c(C)n(C)n(-c3ccccc3)c2=O)cc1 the results were ELG1 genotoxic inactive and ELG1 repair inh inconclusive.
`C[C@H]1Cc2c(COc3ccccc3)nc3c(c2CO1)CN(C(=O)C1CC1)CC3` gave SMN2 splice up inactive[9.22 µM].
For CCOC(=O)c1ccc(NC(=O)CCc2c(C)nc3nc[nH]n3c2=O)cc1 the results were SMN2 splice up inactive and FLuc counter 27µM.
`CCN(CC)S(=O)(=O)c1ccc(C(=O)NCCSc2c(-c3ccc(C)cc3)[nH]c3ccccc23)cc1` gave SMN2 splice up inactive and FLuc counter inactive.
C[C@H](CO)N1C[C@H](C)[C@@H](CN(C)C(=O)Nc2ccc3c(c2)OCO3)Oc2c(NC(=O)Nc3ccc(C(F)(F)F)cc3)cccc2C1=O was read as ELG1 genotoxic inactive and ELG1 repair inh 10.3µM.
Screening CC(=O)Nc1ccc(NC(=O)c2cccc(-c3cc4ccccc4oc3=O)c2)cc1 returned ELG1 genotoxic inactive, ELG1 repair inh inconclusive, NPC1 prom act inconclusive, SMN2 splice up 10µM, FLuc counter inconclusive and Rab9 promoter act 3.16µM.
`Cc1ccc(/C(=N\O)c2oc3c(C)c4oc(=O)cc(C)c4cc3c2C)cc1` gave ELG1 genotoxic inactive, ELG1 repair inh 21µM, NPC1 prom act inactive, SMN2 splice up inactive, FLuc counter inactive and Rab9 promoter act inactive.
O=C(Nc1ccccc1Br)c1ccc(OC(=S)N2CCOCC2)cc1 was read as ELG1 genotoxic inactive, ELG1 repair inh inactive, NPC1 prom act inactive, FLuc counter inactive and Rab9 promoter act inactive.
CN(C)c1ccc(NC(=O)c2ccc(Cn3cc([N+](=O)[O-])cn3)cc2)cc1 was read as ELG1 genotoxic inactive, ELG1 repair inh inconclusive, NPC1 prom act inactive, SMN2 splice up inactive, FLuc counter 12µM and Rab9 promoter act inactive.
Screening COc1ccc(-c2cn3cccnc3n2)cc1NC(=O)C(C)C returned ELG1 genotoxic inactive, ELG1 repair inh inactive, NPC1 prom act inactive, FLuc counter inactive and Rab9 promoter act inactive.
CCN(CC)c1ncnc2c1cnn2-c1cc(Cl)ccc1C was read as FLuc counter inactive.
For O=C(CCn1c(=O)c2cccn2c2ccc(F)cc21)NCCc1ccccc1Cl the results were FLuc counter inactive.
Screening Cc1ccc(NC(=O)C2Cc3ccccc3O/C2=N\O)cc1C (configuration not stated) returned ELG1 genotoxic inconclusive, ELG1 repair inh inconclusive, NPC1 prom act inactive, FLuc counter inactive and Rab9 promoter act inconclusive.
COc1ccc(-c2ccc(NC(=O)c3ccc(Br)o3)cc2)nn1 was read as ELG1 genotoxic 2.1µM, ELG1 repair inh inconclusive, NPC1 prom act 2µM, FLuc counter inconclusive and Rab9 promoter act 1.1µM.
Cn1c(CSc2nc3ccccc3s2)nc2ccccc21 was read as ELG1 genotoxic 13µM, ELG1 repair inh inconclusive, NPC1 prom act inconclusive, SMN2 splice up 16µM, FLuc counter 11µM and Rab9 promoter act inconclusive.
For Cc1ccc(-c2csc(NC(=O)c3cccc([N+](=O)[O-])c3)n2)cc1 the results were ELG1 genotoxic inactive, ELG1 repair inh inactive, NPC1 prom act inactive, SMN2 splice up inactive, FLuc counter inactive and Rab9 promoter act inactive.
`COC(=O)c1ccccc1NC(=O)CSc1c2c(nc3ccc(Cl)cc13)CCCC2` gave SMN2 splice up inactive and FLuc counter inactive.
`O=C(CN1C(=O)NC2(CCCC2)C1=O)OCc1ccccc1F` gave ELG1 genotoxic inactive, ELG1 repair inh inactive, NPC1 prom act inactive, FLuc counter inactive and Rab9 promoter act inactive.
COC(=O)c1cccc(NC(=O)c2cccc(OC)c2)c1 was read as SMN2 splice up inconclusive and FLuc counter 12µM.
